Assay outcomes: PubChem, several laboratories
p-CIP stab down: p/CIP protein destabilization; Q05BA5; F442A p/CIP-EGFP cells, EGFP fluorescence, 16 h; decrease of EGFP signal, % at 10 µM; 0.01% of 290,000 active; AID 1984;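 active = EGFP signal decrease of at least 30% at 10 µM or well 3 SD below plate mean, unless failing retest; inactive = the rest, including hits failing retest or dose response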
NALP1 inh: blocks the NALP1 inflammasome reconstituted in yeast; inhibition, % at 10 µM; 0.61% of 280,000 active; S. cerevisiae NALP1/ASC/caspase-1 growth, X-gal OD620, 72 h; AID 2071; in the data active = inhibition mostly above about 24%, no sharp cut-off; inactive = mostly below about 32%
HSF-1 act: increases HSF-1 driven luciferase reporter signal | 1.7% of 300,000 active | NIH3T3-HGL HSF-1 luciferase reporter, MG132, 8 h; 100% = twice DMSO control signal | activation, % at 9 µM | AID 504408;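 active = mean replicate activation of at least 50% with a set share of replicates each reaching 50%; inconclusive = only one of those two conditions met; inactive = mean below 50% and too few replicates reaching it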
HSP90 refold inh: inhibitors of HSP90 luciferase refolding in rabbit reticulocyte lysate; 0.91% of 290,000 active; AID 1789; luciferase refolding luminescence, 3 h; inhibition, % at 5.6 µM;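 active = inhibition above the screen-wide mean plus 3 SD, computed separately per campaign, cut at about 16% in these data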;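 note: inhibitors lower the luminescence because luciferase stays unfolded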
Hsp70 act: switches on Hsp70 transcription; HeLa Hsp70 promoter luciferase reporter, luminescence; scaled: vehicle 0, proteasome-inhibitor control 100%; activation, % at 10 µM; 0.04% of 200,000 active;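 active = activation above the mean across all tested compounds plus 3 SD, cutoff set per campaign, cut at about 5.5% in these data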
HSF1 inhib: HSF1 inhibition; NIH3T3-HGL HSE-luciferase, MG132-induced, luminescence 8 h; hits give low values; activity change, negative = inhibition, % at 7.5 µM (by protocol); 0.77% of 300,000 active; AID 2098;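 active = more than half of replicate wells show activity change below -50%, luminescence cut by over half; inconclusive = some wells, but at most half, below -50%; inactive = no replicate well below -50%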;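 note: luciferase reports HSF-1 transcriptional activity via heat shock element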
Large screens that a line does not name were inactive; ! = not confirmed by another sample. Shown are actives, neighbours in structure and some others; about 3.8% of the full set was active somewhere.

CN(C)c1ccc(C(C[N+](=O)[O-])c2c(N)n(C)c(=O)n(C)c2=O)c(F)c1C#N (configuration not stated)	HSF-1 act 66.4 (no result: Hsp70 act)
Cc1ccc(N2C(=O)N(CC(=O)NCc3ccc(Cl)cc3)C(=O)C2C)cc1 (configuration not stated)	none
O=C(Nc1nc(-c2cc3ccccc3oc2=O)cs1)c1ccc(Br)o1	HSF-1 act 65.7 (no result: NALP1 inh)
COc1ccc(CCNC(=O)Cn2c(=O)n(-c3ccc(F)cc3)c(=O)c3sccc32)cc1OC	none
COc1ccccc1N(C)S(=O)(=O)c1ccc(C(=O)OC(C)C(=O)NCc2ccc3c(c2)OCO3)cc1 (configuration not stated)	none
O=C1c2cccc3cccc(c23)C(=O)N1CCN1CCN(CC(O)COCc2ccc(Cl)cc2)CC1 (configuration not stated)	HSF-1 act 73
O=C(NC1CCCC1)C(c1ccncc1)N(C(=O)c1csnn1)c1ccc(F)cc1 (configuration not stated)	none (no result: Hsp70 act)
OC(Cn1cnnc1)c1ccccc1 (configuration not stated)	none (no result: Hsp70 act)
Cc1ccc(S(=O)(=O)c2nc(-c3ccccc3)oc2N2CCC(C(N)=O)CC2)cc1	NALP1 inh 34 (no result: Hsp70 act)
CCC(C)NS(=O)(=O)c1ccc(NC(=O)c2cccs2)cc1 (configuration not stated)	none
CC(C)CC(NC(=O)C(COCc1ccccc1)NC(=O)OC(C)(C)C)C(=O)NN (configuration not stated)	none
COc1ccc(-n2cnc3sc(-c4ccccc4)cc3c2=O)cc1	HSF-1 act inconclusive
CCS(=O)(=O)C(=C1NCCO1)S(=O)(=O)CC	HSF-1 act 52
CC(C)c1ccc(NC(=O)CNC(=O)Cn2cnc3ccccc3c2=O)cc1	HSF1 inhib -83
O=C(CCC(=O)c1cccs1)NCc1cccc(Cl)c1	none (no result: p-CIP stab down, NALP1 inh, HSP90 refold inh, Hsp70 act)
O=C(C#Cc1ccccc1)Nc1cccc(F)c1	HSF-1 act 81.6 (no result: NALP1 inh, Hsp70 act)
CCN(CC)c1ccc(-c2sc(Nc3ccccc3)n[n+]2-c2ccc(F)cc2)cc1	none (no result: Hsp70 act)
O=C(NC(=S)NC1CCCC1)c1ccccc1	none (no result: Hsp70 act)
C#CCOCCOCCOCCNc1nc(N2CCN(C(=O)CCCCCCCCCCNC(=O)[C@H](CO)n3cc(CCCSC)nn3)CC2)nc(N2CCN(C(=O)CCCCCCCCCCNC(=O)[C@H](CCCCN)n3cc(C[C@@H](C)CC)nn3)CC2)n1	HSF1 inhib -85 (no result: p-CIP stab down, NALP1 inh, HSP90 refold inh, Hsp70 act)
Cc1ccc(C)c(NC(=O)COc2coc(CN3CCc4ccccc4C3)cc2=O)c1	HSF1 inhib -51.1 (no result: p-CIP stab down, NALP1 inh, HSP90 refold inh, Hsp70 act)
Nc1nnc(CSCc2ccccc2Cl)s1	HSF-1 act 56 (no result: Hsp70 act)
CN1CCN(c2ccc(-c3ccnn3C(=O)Nc3ccccc3)cc2)CC1	none
COc1ccc(CC(=O)NNC(=S)NCC2CC2)cc1OC	none (no result: NALP1 inh, Hsp70 act)
COc1ccc(NC(=O)CS(=O)(=O)Cc2nc(-c3ccc(C)cc3)oc2C)cc1	NALP1 inh 44.7 (no result: Hsp70 act)
CCCNC(=O)N1CCCC(C(=O)c2cccc(Cl)c2)C1 (configuration not stated)	HSF1 inhib -53.7
CCN(CCn1cccn1)C(=O)c1cc(COc2cc(C)ccc2C)on1	HSF-1 act 59 (no result: Hsp70 act)
O=c1oc2cc(OCc3c(F)cccc3Cl)ccc2cc1-c1ccccn1	none (no result: p-CIP stab down, NALP1 inh)
O=C(c1ccc(F)cc1)N1CCCC(N2CCN(Cc3ccc4c(c3)OCO4)CC2)C1 (configuration not stated)	HSF1 inhib -54 (no result: Hsp70 act)
CC(C)c1ccc(NC(=O)COC(=O)COc2ccccc2)cc1	none
Cc1ccc(OCCn2c(=O)n(C)c3ccccc32)cc1	HSF-1 act 59
COc1ccc(C2Nc3ccccc3C(=O)N2Cc2ccco2)cc1CN1C(=O)c2ccccc2C1=O (configuration not stated)	HSF-1 act 62.9!
O=C(Cc1ccccc1)N1CCC2(CC1)NCCc1[nH]cnc12	none (no result: Hsp70 act)
O=[N+]([O-])c1c(Nc2cccc(O)c2)cc(Cl)c2nonc12	HSF-1 act 164 (no result: Hsp70 act)
C#CC(=O)N(c1cc(OC)ccc1OC)C(C(=O)NC1CCCC1)c1cccs1 (configuration not stated)	HSF1 inhib -90
Cc1ccc(OCc2cc(C(=O)N3CCN(C)C[C@@H]3c3ccccc3)no2)cc1C	HSF-1 act 56 (no result: Hsp70 act)
CCn1c(=O)n(CC)c2cc(N3CCCC3)c(NC(=O)c3cccc(Cl)c3)cc21	none (no result: Hsp70 act)
O=C(Nc1nncs1)c1ccc(N2C(=O)C3C4C=CC(C4)C3C2=O)cc1 (configuration not stated)	none
O=C(COC(=O)c1ccccc1SCC(=O)N1CCCC1)NC1CCS(=O)(=O)C1 (configuration not stated)	HSF1 inhib -71 (no result: p-CIP stab down, NALP1 inh, HSP90 refold inh, Hsp70 act)
COc1ccc(C2=NN(C(=O)c3ccco3)C(c3ccco3)C2)cc1OC (configuration not stated)	HSF-1 act 62 (no result: Hsp70 act)
Nn1cnnc1N/N=C/c1ccccc1C(F)(F)F	HSF-1 act inconclusive (no result: Hsp70 act)
CCCCN(C(=O)c1[nH]c(C)c(C(C)=O)c1C)c1c(N)n(CCCC)c(=O)[nH]c1=O	none (no result: p-CIP stab down, NALP1 inh, HSP90 refold inh, Hsp70 act)
CC(C)c1ccc(N(C(=O)c2csnn2)C(C(=O)NC2CCCC2)c2ccncc2)cc1 (configuration not stated)	HSF-1 act 53 (no result: Hsp70 act)
COc1ccc(N2CCN(C(c3cccs3)C(C)NS(=O)(=O)c3ccccc3)CC2)cc1 (configuration not stated)	HSF-1 act 82
Clc1cccc(/C=N\Nc2nccs2)c1	HSF-1 act 142.8
O=C1c2cccc3cccc(c23)C(=O)N1OS(=O)(=O)c1ccc(Br)cc1	none
Cc1noc(C)c1S(=O)(=O)Nc1ccc(C(=O)N2CCC(C)CC2)cc1	none
Cc1ccccc1CSc1nsc(N)n1	HSF-1 act 60.5
O=C(Nc1ccc2oc(-c3ccncc3)nc2c1)c1ccco1	none (no result: Hsp70 act)
CC(=O)Nc1nc(-c2ccc3ccccc3c2)cs1	HSF-1 act 87 (no result: Hsp70 act)
Cc1occc1C(=O)NNC1=CC(=O)CC(C)(C)C1	none
COc1ccc2c3c([nH]c2c1)C1CC2C(CC(O)C(OC)C2CO)CN1CC3 (configuration not stated)	none (no result: NALP1 inh, Hsp70 act)
N#CCc1ccc(NC(=O)Cn2c(=O)oc3ccccc32)cc1	none (no result: Hsp70 act)
Cc1ccc(NC(=O)COc2coc(CN3CCc4ccccc4C3)cc2=O)c(C)c1	none (no result: p-CIP stab down, NALP1 inh, HSP90 refold inh, Hsp70 act)
CN(Cc1ccccc1)C(=O)C1CCN(S(=O)(=O)c2ccc(-n3cnnn3)cc2)CC1	none (no result: Hsp70 act)
COc1ccc(OC)c(C(C)NC(=O)Nc2cccc(C(C)=O)c2)c1 (configuration not stated)	none (no result: HSF-1 act, HSF1 inhib)
COCCNC(=O)C(c1ccc(C)cc1)N(C(=O)CCC(=O)Nc1ccccn1)c1ccccc1C (configuration not stated)	HSF-1 act 78 (no result: Hsp70 act)
C=CCn1c(=O)c2c3c(sc2n2c(Nc4ccccc4)nnc12)CCCC3	HSF-1 act 68
COc1cccc(/C=C/C(=O)NCc2ccc3c(c2)OCO3)c1	HSF1 inhib -85 (no result: Hsp70 act)
CCCNC(=O)COc1coc(CN2CCN(c3ccccc3OC)CC2)cc1=O	HSF1 inhib -72.5 (no result: Hsp70 act)
O=C(CSc1nnc(NC(=O)C2CCC2)s1)Nc1ccccc1Br	none (no result: Hsp70 act)
Cc1cc(C)c(C(=O)N2CCCC(N3CCN(c4ccc(F)cc4)CC3)C2)o1 (configuration not stated)	none (no result: Hsp70 act)
CC(=O)Nc1nc2cc3c(cc2s1)OCO3	none
Cc1ccc2nc(SCC(=O)Nc3cccc(S(=O)(=O)NC4=NCCCCC4)c3)[nH]c2c1	HSF-1 act 112 (no result: Hsp70 act)
CN(C)c1cccc(C(=O)OCCNC(=O)c2cccc(S(=O)(=O)N3CCOCC3)c2)c1	HSF-1 act 59 (no result: NALP1 inh, Hsp70 act)
COc1ccc(C(=O)/C(=C\c2ccco2)N2C=CC=CC2=C(C#N)C#N)cc1	HSF-1 act inconclusive
CCCCCCOc1ccc(/C(C)=N/NC2=NCCN2)cc1	NALP1 inh 88 (no result: Hsp70 act)
CC(=O)Cc1nnn(-c2cc(C)on2)n1	none (no result: Hsp70 act)
O=[N+]([O-])c1ccc(CSc2nnc(SCc3ccc(Cl)cc3)s2)cc1	HSF-1 act 55.7
CC(O)CNCCCOc1ccc(Cl)cc1C(C)(C)C (configuration not stated)	HSF1 inhib -65.7
Cc1c(C(=O)NC2CCN(Cc3ccccc3)C2)oc2c(Cl)cccc12 (configuration not stated)	NALP1 inh 39.3 (no result: Hsp70 act)
N/C(=N/OC(=O)c1ccccc1Cl)c1nonc1N	none
